High-throughput results (PubChem)
Hits are enriched below; roughly 11% of the tested compounds scored in any of these assays.
HPGD block: HPGD (human) dehydrogenase inhibition | 150,000 tested, 4.3% active | P15428 | Potency, µM, most hits filed as inhibitors | purified HPGD, NADH fluorescence kinetic, PGE2 substrate; active = well fitted inhibition curve with a large enough effect, not every such curve was filed as active; inconclusive = small, poorly fitted or top-dose-only effect, or another doubt; inactive = no such curve, though single readings can be large or run the other way
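20 nM HPGD preincubated 15 min at room temperature with compound in 50 mM Tris-HCl pH 8, 0.01% Tween 20. Started with 1 mM NAD+ and 30 uM prostaglandin E2; NADH fluorescence (360/450 nm) read 5 times over 30-s intervals, last minus first.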
ALOX12 inhib: blocks human 12-lipoxygenase activity | P18054 | purified 12-hLO, xylenol orange hydroperoxide absorbance | Potency, µM (series often up to 57.1 µM), usual class: inhibitors | 150,000 tested, 0.12% active | AID 1452; note: nearly all actives have a fitted effect of over 55% in size
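Lipoxygenase turnover measured by absorbance at 573 and 405 nm after Fe-XO development. Human 12hLO 150 nM, arachidonate 40 uM, pH 7.0 Hepes buffer with detergent; 15 min compound preincubation, 30 min reaction.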
ALDH1A1 block: blocks purified human ALDH1A1 activity | P00352 | Purified ALDH1A1, NADH fluorescence, propionaldehyde substrate | Potency, µM (doses to about 75.3 µM), most hits filed as inhibitors | 220,000 tested, 7.3% active | AID 1030; active = well fitted inhibition curve with a large enough effect, not every such curve was filed as active; inconclusive = small, poorly fitted or top-dose-only effect, or another doubt; inactive = no such curve, though single readings can be large or run the other way
Target sequence (P00352 whole entry, looked up): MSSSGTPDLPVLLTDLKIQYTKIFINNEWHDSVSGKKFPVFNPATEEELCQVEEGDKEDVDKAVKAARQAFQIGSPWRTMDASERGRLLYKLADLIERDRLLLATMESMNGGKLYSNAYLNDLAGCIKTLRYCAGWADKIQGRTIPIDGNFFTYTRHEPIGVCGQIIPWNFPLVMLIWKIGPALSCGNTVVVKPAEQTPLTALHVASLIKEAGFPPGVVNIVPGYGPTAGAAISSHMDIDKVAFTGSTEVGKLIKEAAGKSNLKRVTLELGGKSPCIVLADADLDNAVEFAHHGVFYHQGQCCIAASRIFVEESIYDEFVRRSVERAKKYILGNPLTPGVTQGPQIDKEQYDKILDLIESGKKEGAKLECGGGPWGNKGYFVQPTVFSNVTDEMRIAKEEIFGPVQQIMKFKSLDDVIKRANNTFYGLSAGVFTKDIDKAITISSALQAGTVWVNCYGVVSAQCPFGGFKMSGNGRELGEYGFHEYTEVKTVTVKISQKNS
IMPase inh: cell-permeable inhibitors of inositol monophosphatase (IMPase) | P97697 | CHO-M1 cells, IP1 accumulation, HTRF TR-FRET ratio | inhibition (IP1 accumulation), % at 46.1 µM | 120,000 tested, under 10 active | AID 901; active = well fitted curve in the direction sought with a large enough effect in the signal ratio, not every such curve was filed as active; inconclusive = small, poorly fitted or top-dose-only effect, or a change in a side signal; inactive = no such curve, though single readings can be large or run the other way; the % refers to the signal ratio;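 note: cells stimulated with carbachol in lithium chloride buffer; higher means more IMPase inhibition seen as more IP1 and lower FRET ratio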
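Measured: the HTRF emission ratio (665/620 nm) plus the 620 nm donor channel, each fitted to the Hill equation to give AC50. Cells were CHO-M1 given compounds up to 46 uM and a 30 min carbachol stimulation at 37C.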
PNC assembly inh: perinucleolar compartment assembly inhibition; 140,000 tested, 3.1% active; AID 2417; PC3M PTB-GFP, PNC prevalence imaging, 16 h; active compounds read low; activity change (PNC), negative = inhibition, % at 10 µM;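 active = readout at or below -70, meaning at least 70% loss of cells showing the perinucleolar compartment, a nuclear body marking cancer cells; inconclusive = readout between -30 and a set limit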
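Compounds are pinned in duplicate onto adhered PC3M cells stably expressing GFP-tagged PTB and incubated 16 h at 37 C. Cells are then fixed, nuclei stained with Hoechst, and PNC-positive cells counted.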
IMPase Li cell: IMPase inhibition in cells with lithium potentiation; Potency, µM (highest dose often 59.4 µM), hits mostly inhibitors; CHO-M1 cells, IP1 TR-FRET (IP-One), carbachol + lithium; 210,000 tested, 0.35% active; AID 1457;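 note: IP1 builds up when IMPase is blocked and the TR-FRET signal falls; nearly all actives have a fitted effect of over 50% in size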
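CHO cells stably expressing M1 receptor (2000/well) were cultured 16–30 h, then exposed to compounds with a small lithium addition for 30 min at 37C. IP1 was measured by TR-FRET competition; AC50 from Hill fits.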
Numbers stand for hits; . = inactive; ? = inconclusive; / = no result given; [ ] = remark or other dose. Unless noted, calls come from the whole dose curve; as a rule, active = well fitted curve in the direction sought with a large enough effect; inconclusive = small, poorly fitted or top-dose-only effect, or another doubt; inactive = no such curve, though single readings can be large; an effect the other way counts as inactive or inconclusive.

SMILES	HPGD block	ALOX12 inhib	ALDH1A1 block	IMPase inh	PNC assembly inh	IMPase Li cell
CCn1c(C)nc2cc(C(=O)NNC(=S)NC(=O)c3ccccc3)ccc21	/	/	25.1µM	/	/	.
O=C(O)c1cc2ccccc2c(S(=O)(=O)O)c1O	.	.[11.4 µM]	.[13.5 µM]	/	/	.
Cc1ccc(S(=O)(=O)/N=c2\sccn2C)cc1	.	.	.	.	.	.
O=C(CCS(=O)(=O)c1cc(Br)cc2c1N(C(=O)C1CC1)CC2)N1CCN(c2cccc(Cl)c2)CC1	/	/	/	.	/	/
Cc1ccc(N/C(C(Cl)=C(Cl)Cl)=C(/Cl)[N+](=O)[O-])c(C)c1	.	.	3.5µM	/	.	.
O=[N+]([O-])c1ccc(NC2CCN(Cc3ccccc3)CC2)c([N+](=O)[O-])c1	/	/	.	/	/	.
CN(C)S(=O)(=O)Oc1cccc(C(=O)Nc2ccc(Cl)c(Cl)c2)c1	.	.	13µM	.	.	.
Cc1ccc(S(=O)(=O)NC2CCC(C(=O)O)CC2)cc1 (stereo not drawn)	.	.	?	.	-103	.
Cc1c(C(=O)N2CCC(C)CC2)sc2ncnc(N(C)c3ccccc3)c12	8.9µM	.	?	?	.	.
CC(C)=CCOc1ccc(/C=C/C(=O)c2ccc(OCC=C(C)C)cc2OCC(=O)O)cc1	11µM	.[0.00818 µM]	.	/	/	.
O=C(Cc1ccccc1)c1nnc(-c2ccccc2)o1	/	/	8.9µM	/	/	.
COC(=O)c1ccc(NC(=S)NNC(=O)CC(C)C)cc1	28µM	.	.	.	.	.
COc1ccc(C2C(C(=O)/C=C/c3ccco3)=C(O)C(=O)N2CCN2CCOCC2)cc1 (stereo not drawn)	/	/	20µM	/	/	.
O=C(c1cccs1)N1CCN(c2ccc(F)cc2)CC1	.	.	.	.	.	.
CCOC(=O)c1ccc(NC(=S)NC2CCCC2)cc1	.	.	.	/	.	.
CC[C@@H](C)CN1C(=O)N[C@@H](c2ccccc2)C(C(=O)OC)=C1C	.	.[11.4 µM]	.[13.5 µM]	/	/	.
Cc1ccc(C(=O)ONc2ccc(N=NC(=O)c3ccccc3O)cc2)cc1	28.2µM	.	?	.	.	.
Cc1cc(=S)[nH]c2ccccc12	14µM	.	?	.	.	.
CCN(CC)S(=O)(=O)c1ccc(N2CCCC2)c(NS(=O)(=O)c2ccccc2)c1	.	.	0.355µM	/	.	.
Cc1ccc(OCC(=O)c2cc(C)n(C)c2C)c([N+](=O)[O-])n1	.	.	.	/	-121	.
Cc1ccccc1C(=O)NC1(C(F)(F)F)C(=O)Nc2c1c(=O)[nH]c(=O)n2-c1ccc(F)cc1 (stereo not drawn)	/	/	/	.	/	/
Cc1ccc(SCCC(=O)NCc2ccco2)cc1	28µM	.	.	.	.	.
CC(C)(C)OC(=O)N1CCC[C@H]1c1nnc(SCc2ccccc2Cl)o1	.	.	.	.	-114	.
CCCCN(Cc1ccccc1)C(=O)CCN1C(=O)C2C3C=CC(C3)C2C1=O (stereo not drawn)	/	/	2.24µM	/	/	.
Cc1ccc(-c2nnn(CC(=O)N(Cc3cccs3)C(C(=O)NC(C)(C)C)c3ccco3)n2)o1 (stereo not drawn)	.	.	?	.	.	.
SMILES	HPGD block	ALOX12 inhib	ALDH1A1 block	IMPase inh	PNC assembly inh	IMPase Li cell
COc1ccc(-c2nc3ccccc3s2)cc1NC(=O)COc1cccc(C)c1	/	/	/	.	/	/
Cc1nc(NC(=O)c2ccccc2)sc1-c1csc(Nc2ccc(F)cc2)n1	?	.	?	.	-100.0	.
CCOC(=O)c1sc2nc3c(SCC(=O)O)cc(C(=O)c4ccccc4O)cn3c(=O)c2c1C	/	/	.	/	/	.
CCC(C)(C(=O)NC1CCCCC1)N(C(=O)c1ccccn1)c1ccccc1 (stereo not drawn)	.	.	.	.	.	.
O=C(CSc1nnc2scc(-c3ccccc3)n12)N1CCCc2ccccc21	.	.	11µM	.	.	.
O=C(NC(Cc1cc(=O)[nH]c2ccccc12)C(=O)O)c1ccc(Cl)cc1 (stereo not drawn)	.	.	.	/	/	.
O=C(NC(=S)Nc1cccc(CO)c1)c1ccc(-c2ccccc2)cc1	.	?	13µM	/	?	.
CC1(C)CC(N=C=O)CC(C)(CN=C=O)C1 (stereo not drawn)	.	.	?	/	/	.
CCCCN(CCCC)S(=O)(=O)c1ccc(NC(=O)c2c(-c3ccccc3)noc2C)cc1	/	/	/	.	/	/
Cc1cccc(-n2ncc3c(N4CC(C)CC(C)C4)ncnc32)c1 (stereo not drawn)	.	.	25.1µM	.	?	.
CCc1ccc(C(=O)CC2(O)C(=O)N(CN3CCOCC3)c3ccccc32)cc1 (stereo not drawn)	.	.	.	.	.	.
CCC(=O)Nc1cccc(NC(=S)NC(=O)c2ccccc2)c1	.	.	?	/	.	.
CCOC(=O)c1c(-c2ccccc2)oc2ccc(NS(=O)(=O)c3cc(C)c(C)cc3C)cc12	/	/	/	.	/	/
Cc1cccc(N2CCN(Cc3cc(=O)n4ccsc4n3)CC2)c1C	.	.	.	.	.	.
CCOCCCNC(=O)c1ccccc1SC	.	.	.	.	?	.
O=C(O)[C@H](Cc1cc(I)c(O)c(I)c1)C1CCCCC1	.	.[11.4 µM]	.[13.5 µM]	/	/	.
COc1ccc(NS(=O)(=O)c2ccc(O)c(C(=O)OCC(=O)N3CC(C)OC(C)C3)c2)cc1 (stereo not drawn)	.	.	?	.	.	.
CCOCCCNC(=O)C(c1ccc(OC)cc1)N(Cc1ccc2c(c1)OCO2)C(=O)c1ccccc1O (stereo not drawn)	/	/	2µM	/	/	.
CN(C(=O)COc1ccc(S(=O)(=O)N2CCOCC2)cc1[N+](=O)[O-])C1CCS(=O)(=O)C1 (stereo not drawn)	/	/	13µM	/	/	/
CCn1c(=O)c2cc(C(=O)N(C)c3ccc(OC)cc3OC)sc2c2ccccc21	/	/	.	/	/	/
C/C(Cl)=C\Cn1c(O)c(N=NC(N)=S)c2ccccc21	/	/	1µM	/	/	.
CCn1c(CNC(=O)c2cccs2)nnc1SCC(=O)NCCc1ccccc1	.	.	.	.	.	.
Cn1cccc1C(=O)N1CCC2(CCCN(c3ccc(-c4ccccc4)cc3)C2)CC1	.	.	?	/	/	.
CC(C)(C)NC(=O)CSc1nnc(-c2ccco2)n1Cc1ccco1	.	.	.	.	.	.
